FLuc modulator: firefly luciferase modulation, counter-screen for miR-21 project; P08659; purified FLuc, Km substrates, luminescence inhibition; Potency, µM (doses to about 57.5 µM), for inactives: at the highest dose activity change, negative = inhibition, hits mostly inhibitors; 360,000 tested, 6.9% active;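 also: plate controls were vehicle for no effect and reference inhibitor for full effect; nearly all actives have a fitted effect of over 55% in size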
Target sequence (P08659 whole entry, looked up): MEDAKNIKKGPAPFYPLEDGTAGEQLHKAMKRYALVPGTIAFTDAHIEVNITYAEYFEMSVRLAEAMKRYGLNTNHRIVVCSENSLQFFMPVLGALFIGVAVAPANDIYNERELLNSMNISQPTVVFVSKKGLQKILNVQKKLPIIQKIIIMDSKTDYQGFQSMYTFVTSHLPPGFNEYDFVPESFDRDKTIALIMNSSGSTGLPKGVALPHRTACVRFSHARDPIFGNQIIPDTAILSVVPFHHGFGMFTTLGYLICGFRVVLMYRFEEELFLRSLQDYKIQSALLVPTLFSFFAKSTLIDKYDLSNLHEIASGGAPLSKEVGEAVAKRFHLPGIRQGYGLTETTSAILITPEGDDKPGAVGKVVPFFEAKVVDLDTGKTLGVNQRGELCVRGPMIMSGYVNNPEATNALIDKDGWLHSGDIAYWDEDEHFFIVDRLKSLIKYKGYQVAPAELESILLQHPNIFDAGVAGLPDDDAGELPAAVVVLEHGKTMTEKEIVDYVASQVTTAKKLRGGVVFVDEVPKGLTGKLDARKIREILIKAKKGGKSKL
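Biochemical qHTS of compounds, final roughly 60 µM downward over six points, against 10 nM purified firefly luciferase using Km concentrations of substrates (10 uM D-luciferin, 10 uM ATP) in Tris acetate pH 7.5 buffer; luminescence output.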
Luc counter: counter-screen: inhibitors of Kinase-Glo firefly luciferase; Potency, µM (highest dose often 38.3 µM), for the others: at the highest dose activity change, negative = inhibition, actives largely listed as inhibitors; 200,000 tested, 0.28% active; Kinase-Glo luciferase, ATP luminescence, 8 min; Q27757; also: % is scaled to controls: 0 for no effect and ±100 for the full control effect; nearly all actives have a fitted effect of over 60% in size
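Compound is pinned into ATP-containing buffer (10 uM ATP, imidazole pH 7.2, 7 mM MgCl2). Kinase-Glo luciferase reagent is then added. Light output is recorded following an 8-min room-temperature incubation.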
NPC1 promoter act: NPC1 promoter activation | 320,000 tested, 2.4% active | Potency, µM (top dose mostly 9.22 µM), for the others: at the highest dose activation, usual class: activators | Huh7 NPC1 promoter luciferase reporter, 24 h; also: % of control where 0% means no effect; nearly all actives have a fitted effect of over 60% in size
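Quantitative HTS used a cell-based reporter: Huh7 cells stably bearing the NPC1 promoter upstream of luciferase were treated with compounds for 24 h, and promoter activation was read as luminescence.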
ELG1 genotox: inducers of genotoxicity in HEK293T ELG1-luciferase cells | HEK293T ELG1-luciferase reporter, luminescence, 16 h | Potency, µM (titrated, usually from 46 µM), inactives show top-dose activity change, positive = activation, usual class: activators | 330,000 tested, 1.3% active | AID 504466; also: % of control where 0% means no effect; nearly all actives have a fitted effect of over 60% in size
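Genotoxicity was scored as increased ELG1-luciferase reporter signal, measured by ONE-Glo luminescence (30 min, room temperature). Compound or vehicle exposure of the HEK293T reporter cells lasted 16 hr at 37°C.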
SMN2 splice enh: increases expression of the SMN2 splice variant. HEK293 SMN2-luciferase splicing reporter, luminescence, 30-36 h. Potency, µM (series often up to 46.1 µM), for the others: at the highest dose activity change, positive = activation, most hits filed as activators. 210,000 tested, 2.8% active. AID 1458; also: % of control where 0% means no effect; nearly all actives have a fitted effect of over 55% in size
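HEK293 cells carry an SMN2 minigene-luciferase reporter in which exon 7 inclusion puts luciferase in frame. Cells were seeded at 2000 cells/well, attached for 10-12 hours, then exposed to compounds for 30-36 hours at 37C before ONE-Glo luminescence.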
Rab9 promoter act: Rab9 promoter activation. Huh7 Rab9 promoter-luciferase reporter, luminescence, 24 h. 320,000 tested, 2.8% active. Potency, µM (titrated, usually from 9.22 µM), without a hit: at the highest dose activation, negative = inhibition, most hits filed as activators; also: % of control where 0% means no effect; nearly all actives have a fitted effect of over 60% in size
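Steps: seed 1500 Huh7 Rab9-luc cells per well, rest 2 h at 37 °C; add compound in DMSO; incubate 24 h; add luciferase reagent, 10 min ambient; read luminescence.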
Numbers without * were called inactive; ? = inconclusive; / = not tested or not shown; [ ] = remark or other dose. The list is not random: actives were taken first. Their share in the collection is about 7.4%. Calls follow the shape of the dose curve; as a rule, active = well fitted curve in the direction sought with a large enough effect; inconclusive = small, poorly fitted or top-dose-only effect, or another doubt; inactive = no such curve, though single readings can be large; an effect the other way counts as inactive or inconclusive. Potency is read from the fitted curve at half-maximal effect.

SMILES | FLuc modulator | Luc counter | NPC1 promoter act | ELG1 genotox | SMN2 splice enh | Rab9 promoter act
NNC(=O)CNC(=O)CNS(=O)(=O)c1ccccc1 | -0.8% | 0.7% | -5.1% | -2.2% | 0.8% | -8.3%
COc1cc2c(C#N)c(N3CCCCC3)nc(N)c2c(N)n1 | 4.78µM* | 9.9% | 13.0% | ? | 6.1% | 11.5%
COc1ccc(-c2cn3c4c(sc3n2)CCCC4)cc1 | 0.213µM* | -6.4% | 1µM* | ? | 1.26µM* | 0.501µM*
CCCCc1nc2cc(C(=O)N(C)CCc3cn[nH]c3)ccc2o1 | ? | / | 25.7% | 11.3% | / | 26.7%
O=c1[nH]c(N/N=C/c2ccccc2)nc2ccccc12 | 6.01µM* | 1.6% | 3.16µM* | 2.31µM* | 14.1µM* | 2.24µM*
CCCOc1ccc(C(=O)NNC(=S)NC(=O)c2cc(-c3ccc(Cl)cc3)nc3ccccc23)cc1 | ? | -5.4% | -9.3% | -5.2% | -9.3% | -6.0%
N#CCc1ccc(NC(=O)Nc2cccc(Cl)c2)cc1 | 16.9µM* | -2.6% | ? | 4.6% | -13.9% | 29.0%
CNc1ncnc2c1ncn2[C@@H]1O[C@H](COP(=O)(O)O)[C@@H](O)[C@H]1O | / | / | / | / | -2.2% | /
O=C(Nc1ccc2oc(-c3cccc4ccccc34)nc2c1)c1ncn[nH]1 | ? | -6.1% | ? | ? | ? | 2.82µM*
CCOC(=O)CSc1nnc(-c2ccccc2)c(-c2ccccc2)n1 | -2.7% | / | -4.0% | -2.0% | / | -0.8%
O=C(Nc1ccc2c(c1)C(=O)NC2=O)c1ccccc1 | -1.7% | / | 0.3% | 1.1% | / | 2.6%
COc1ccc(Cn2c(=O)c3oc4ccccc4c3n(Cc3ccccc3)c2=O)cc1 | 5.2% | / | / | / | / | /
Cc1cc2nc(-c3cccc(NC(=O)c4cccc5ccccc45)c3)oc2cc1C | 2.13µM* | / | / | / | 6.7% | /
NCC1O[C@@H](OC2C(N)CC(N)C(O)C2O[C@@H]2OC(CO)C(O)C2O)C(N)C(O)C1O (some centres not stated) | / | -0.8% | / | / | -0.8% | /
Cc1cc(S(=O)(=O)NCCCN2CCOCC2)c(C)cc1Cl | 0.3% | / | 1.0% | 4.9% | / | 2.2%
Cc1ccc2c(c1)Sc1c(ccc3ccccc13)N2 | 12µM* | / | ? | ? | / | 2.51µM*
CCOC(=O)Cc1c(C)nc2c(-c3ccccc3)c(-c3ccccc3)[nH]n2c1=O | -11.8% | 3.4% | 2.2% | -3.8% | 4.47µM* | 0.3%
O=C(Nc1nc2c(F)cccc2s1)c1ccc([N+](=O)[O-])o1 | ? | / | 3.98µM* | 1.9% | / | ?
COCCNC(=O)C(c1cccnc1)N(Cc1ccccc1)C(=O)Cn1nnc2ccccc21 (configuration not stated) | ? | 3.7% | 17.8% | ? | 26.2% | ?
COc1ccc(COC(=O)Oc2ccc(CNC(C)=O)cc2OC)c([N+](=O)[O-])c1 | 13.5µM* | / | -4.1% | -0.3% | / | -2.3%
Cc1sc(NC(=S)NC(=O)C(C)(C)C)c(C(N)=O)c1C | 4.78µM* | -0.1% | ? | ? | ? | ?
O=C(Nc1nc2ccccc2s1)C1CCCO1 (configuration not stated) | 15.1µM* | -2.4% | 1.12µM* | 5.8µM* | 12.6µM* | ?
CCCc1nn2c(=O)cc(COC(=O)c3ccccc3NC(=O)C3CCCCC3)nc2s1 | -6.4% | / | / | / | / | /
CC(C)(C)C1CCc2c(sc(NC(=O)c3ccco3)c2C(N)=O)C1 (configuration not stated) | 0.426µM* | 3.7% | ? | ? | -60.0% | 2.82µM*
Fc1ccc(-c2nnc(CSc3nnc4ccccn34)o2)cc1 | ? | 0.4% | ? | ? | ? | ?
SMILES | FLuc modulator | Luc counter | NPC1 promoter act | ELG1 genotox | SMN2 splice enh | Rab9 promoter act
O=C(CN1C(=O)C2(SCC(=O)N2c2ccccc2)c2ccccc21)Nc1ccccc1C(F)(F)F (configuration not stated) | -4.4% | / | / | / | / | /
COc1ccc(-c2cc(C)no2)cc1S(=O)(=O)N(C)c1ccc(C)cc1 | 0.0% | / | -29.7% | -1.2%[9.26 µM] | / | -19.0%
CCOc1ccc(-c2nc(-c3cccnc3)no2)cc1OCC | ? | -4.2% | 6.5% | 8.9% | -15.9% | 0.8%
O=C(CSc1nc(-c2ccccc2Cl)ns1)NCc1ccco1 | ? | -3.8% | 1.6% | 0.1% | -6.6% | 0.2%
COc1cc([N+](=O)[O-])ccc1NC(=O)COC(=O)c1c[nH]c(=O)[nH]c1=O | / | / | / | 0.1% | / | /
Brc1ccc(-c2ccc(/C=N/Nc3nncc(-c4ccccc4)n3)o2)cc1 | -11.5% | -3.3% | 2.3% | -0.8% | -3.8% | -0.9%
Cc1cccc(-c2nc(S(=O)(=O)c3ccc(F)cc3)c(NCCCN3CCOCC3)o2)c1 | 3.9% | / | -2.8% | -7.4% | / | 4.6%
COC(=O)c1ccc(-c2cc(C(=O)O)c3cc4c(cc3n2)OCCO4)cc1 | 4.78µM* | -2.8% | 2.9% | ? | 6.7% | -1.1%
Cc1ccc(Nc2nnc(-c3ccc4c(c3)OCO4)o2)c(C)c1 | 8.49µM* | -6.1%[7.66 µM] | ? | ? | 9.5%[9.22 µM] | ?
O=C(O)c1cc([N+](=O)[O-])cc([N+](=O)[O-])c1N1CCN(c2cccc(C(F)(F)F)c2)CC1 | 3.9% | / | 0.3% | -3.7% | / | -10.7%
CCOC(=O)C(Cc1c[nH]c2ccccc12)NC(=O)c1ccccc1Br (configuration not stated) | 0.675µM* | / | 25.9% | ? | / | 24.1%
O=C(Nc1ccc(C(=O)O)cc1)/C(=C\C=C\c1ccccc1)NC(=O)c1ccccc1Cl | 5.7% | / | 3.2% | 4.3% | / | 0.5%
O=C(c1cccc(NS(=O)(=O)c2cccc(C(F)(F)F)c2)c1)N1CCOCC1 | -1.3% | / | -1.1% | -0.9% | / | -1.4%
O=C(Nc1cccc(C(=O)OCc2cc(=O)n3ccsc3n2)c1)c1ccc(F)cc1 | -1.5% | / | / | / | / | /
Cc1c(Cl)cccc1NC(=O)Nc1nnc(N(C)Cc2ccccc2)s1 | -14.2% | / | / | / | / | /
Cc1ccc(-n2nc3ccc(N)cc3n2)cc1 | 0.536µM* | -6.3% | ? | 1.41µM* | 3.16µM* | 0.501µM*
CSc1ccccc1OCc1cc(C(=O)N(C)Cc2ccncn2)no1 | 15.1µM* | / | 2µM* | 16.4µM* | / | 2µM*
Cc1ccc(-n2cc(CN3CCN(c4ccccn4)CC3)c(-c3ccc(F)cc3)n2)cc1 | 15.1µM* | 5.6% | -4.9% | -6.6% | / | 11.6%
COc1ccccc1/C=C/C=C1\Oc2c(ccc(O)c2CN(C)C)C1=O | 3.01µM* | / | 2.2% | 1.6% | / | 1.8%
COc1ccccc1C(=O)Nc1cccc2cccnc12 | 16.9µM* | / | 23.6% | 7.7% | / | ?
CC(=O)CSc1nc2cc3c(cc2cc1C#N)OCCO3 | 0.675µM* | 4.47µM* | 3.16µM* | ? | / | ?
COc1ccc(NC(=O)c2ccc(-c3ccc(OC)cc3)s2)cc1 | -0.8% | -0.1% | -5.9% | 9.3% | 10µM* | 3.3%

Assay outcomes from PubChem.
